Dicer inh – inhibitors of human Dicer processing of pre-microRNA | AID 1347074 | cat-ELCCA pre-miR-21 Dicer processing, chemiluminescence; stronger effect = higher value | actives 6% (n = 47,000) | Q9UPY3 | z-score at 25 µM; in the data active = z-score above about 3, passing the limit was not always enough;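 note: plate controls were vehicle for no effect and no enzyme for full effect; higher signal means more uncleaved substrate so more Dicer inhibition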
An asterisk follows results filed as active. Many of the other results were omitted from the sample, so hits are more common in it than they were.

Results for CC(C)n1cc(-c2nc(-c3ccc(Cl)cc3)cs2)c(=O)n(Cc2ccccc2)c1=O ?
Dicer inh: -0.66

How did O=C1CC(Nc2ccccc2)C=C1Nc1ccccc1 (centres undefined) do in these assays?
Dicer inh: -0.09

How did CC(C)c1ccc(Nc2c(Nc3ccc(C(C)C)cc3)c(=O)c2=O)cc1 do in these assays?
Dicer inh: -0.03

How did CN(Cc1ccccc1)S(=O)(=O)Cc1ccccc1 do in these assays?
Dicer inh: 0.64

Results for COCCCNC(=S)Nc1c(Cl)cccc1Cl ?
Dicer inh: -4.5

What do the screens show for `Cc1cccc(Nc2nc3nonc3nc2Nc2ccc(F)cc2)c1C`?
Dicer inh: 2.4

Results for OC1CCCc2c1[nH]c1ccc(OCc3ccccc3)cc21 (centres undefined) ?
Dicer inh: 1.6

What do the screens show for `CC1=C(C)C/S(=N\S(=O)(=O)c2ccccc2)N(S(=O)(=O)c2ccccc2)C1` (centres undefined)?
Dicer inh: 0.54

How did COC(=O)Oc1ccc2c(=O)c(-c3ccccc3)coc2c1 do in these assays?
Dicer inh: 0.85

How did FC(F)(F)c1cc(Cl)c2nc(-c3n[nH]c(=S)o3)cn2c1 do in these assays?
Dicer inh: 0.12

Results for CC(C)NC(=O)n1nccc1-c1cc(-c2ccccc2)no1 ?
Dicer inh: -0.13

How did CNC(=O)c1ccccc1Sc1cccc2ccccc12 do in these assays?
Dicer inh: -0.4

How did Cc1cc(O)ccc1Nc1nc(-c2ccccn2)cs1 do in these assays?
Dicer inh: 5.4*

What do the screens show for `O=C(NCc1ccco1)c1nn2c(c1Cl)NC(c1ccc(F)cc1)CC2C(F)(F)F` (centres undefined)?
Dicer inh: 4.9*

Results for Cn1c(SCC(=O)c2c[nH]c3ccccc23)nnc1-c1ccco1 ?
Dicer inh: 1.8

What do the screens show for `O=C(Cn1c(=O)oc2ccccc21)Nc1nncs1`?
Dicer inh: -0.26

What do the screens show for `Cc1ccc2nc(/C=C/c3ccco3)oc(=O)c2c1`?
Dicer inh: 11*

What do the screens show for `CC1(C)NC(=O)N(CC(O)COc2ccccc2)C1=O` (centres undefined)?
Dicer inh: -1.3

How did COc1ccc(/C=C2\N=C(SC)SC2=O)cc1Br do in these assays?
Dicer inh: 0.29

What do the screens show for `O=C(Nc1csc(C(F)(F)F)c1-c1ccccc1)c1ccco1`?
Dicer inh: 4.4*

Results for COc1cc(C2CC(=O)Nc3nc(N)[nH]c(=O)c32)ccc1OCc1ccc(C)cc1 (centres undefined) ?
Dicer inh: 0.98

Results for COc1cccc(-c2cc(C#N)on2)c1OC ?
Dicer inh: 0.66

What do the screens show for `O=C(c1cnn2c(C(F)F)cc(-c3ccccc3)nc12)N1CCc2ccccc2C1`?
Dicer inh: -0.17

How did Cc1cccc(Oc2coc3cc(OC(=O)c4cccnc4)ccc3c2=O)c1 do in these assays?
Dicer inh: -0.67

How did COc1ccc(OC)c(C(=O)CC2(O)C(=O)N(Cc3ccccc3)c3ccc(Br)cc32)c1 (centres undefined) do in these assays?
Dicer inh: 2.5

Results for O=c1cc(O)c2c(=O)n(-c3ccccc3)c(-c3ccccc3)cc2o1 ?
Dicer inh: 0.34

Results for O=C(Oc1ccc2c(=O)c(-c3ccccc3Cl)coc2c1)c1cccs1 ?
Dicer inh: 0.61

How did OCCN1CCN(c2ncnc3sc4c(c23)CCCC4)CC1 do in these assays?
Dicer inh: 4.5*

How did CCOC(=O)c1c(SC)nc2c(Cl)cccc2c1Oc1cccc(Cl)c1 do in these assays?
Dicer inh: -1.9

What do the screens show for `Fc1ccc(NC(=S)NCCNC(=S)Nc2ccc(F)cc2F)c(F)c1`?
Dicer inh: -1.1

How did Nc1ccc(-c2nc3ccccc3o2)cc1 do in these assays?
Dicer inh: 1.6

What do the screens show for `NS(=O)(=O)c1ccccc1Sc1ccccc1C(=O)O`?
Dicer inh: 0

How did CCOC(=O)c1c(C)n(-c2ccccc2)c2cc(Br)c(O)cc12 do in these assays?
Dicer inh: 3.7*

Results for O=C1c2ccccc2-c2nc3cc(C(F)(F)F)ccc3nc21 ?
Dicer inh: -1.7

Results for CC1=C(C(=O)OC(C)C)C(c2ccc(N(C)C)cc2)C2=C(CCCC2=O)N1 (centres undefined) ?
Dicer inh: -1.2

Results for CCOC(=O)c1cnc2c(C)cc(C)cc2c1Nc1ccc(N(C)C)cc1 ?
Dicer inh: 2.9

Results for CC1=C(C#N)C(c2ccc(OCc3ccccc3)cc2)C2=C(CCCC2=O)N1 (centres undefined) ?
Dicer inh: 0.73

How did O=C1CCOc2cc3c(cc21)C(=O)CCO3 do in these assays?
Dicer inh: 3.6*

What do the screens show for `CC1(C)Cc2cc3c(cc2C(SCc2ccccc2)=N1)OCCO3`?
Dicer inh: -0.25

How did COCCNc1cc(C)nc2ccccc12 do in these assays?
Dicer inh: 5.5

How did O=S(=O)(Nc1nc(-c2ccc(Cl)cc2Cl)cs1)c1ccc(Cl)cc1 do in these assays?
Dicer inh: 10

What do the screens show for `CC1=CC(C)(C)N(C(=O)CSc2nc3ccccc3[nH]2)c2ccccc21`?
Dicer inh: -0.12

What do the screens show for `COc1ccc(OC2C(=O)N(Cc3ccc4c(c3)OCO4)C2c2cccs2)cc1` (centres undefined)?
Dicer inh: 0.58

What do the screens show for `COc1ccc(Br)c(C(=O)NC(=S)Nc2c(C)cc(C)cc2C)c1`?
Dicer inh: 1.7

What do the screens show for `Cn1c(-c2ccc(Br)cc2)cnc1NCc1ccc(F)cc1`?
Dicer inh: 3.1*

What do the screens show for `Cc1cc2nc(-c3cc(N)ccc3Cl)oc2cc1C`?
Dicer inh: -1.8

What do the screens show for `CCCc1cc2c(=O)c(-c3ccc4c(c3)OCCO4)coc2cc1O`?
Dicer inh: 0.45

What do the screens show for `NC(=O)Cn1c(CSc2nc3ccccc3n2Cc2ccccc2)nc2ccccc21`?
Dicer inh: 4.2*

Results for Cc1ccc(-c2cn3c4ccccc4nc3n2CCN2CCOCC2)cc1 ?
Dicer inh: 2.2

How did Cc1ccc(-c2cn3ccc(C)cc3n2)cc1 do in these assays?
Dicer inh: 1.1

How did CCn1c(NCc2ccc(N(C)C)cc2)nc2ccccc21 do in these assays?
Dicer inh: -0.31

Results for Cc1cc(C)c(C(=O)CC2(O)C(=O)Nc3ccc(Cl)cc32)c(C)c1 (centres undefined) ?
Dicer inh: 4.6*

How did COc1ccc(CCN2C(=O)C(C)SC2c2cccnc2)cc1 (centres undefined) do in these assays?
Dicer inh: 4.2*

How did Cc1ccc(C)c(-c2csc(Nc3ccc(S(N)(=O)=O)cc3)n2)c1 do in these assays?
Dicer inh: 5.1*

What do the screens show for `CC(C)(C)c1cc(C(c2ccccn2)N2CCOCC2)cc(C(C)(C)C)c1O` (centres undefined)?
Dicer inh: -0.14

How did Cc1ccc(C2=NN(C(=O)CCCC(=O)O)C(c3ccc(Br)cc3)C2)cc1 (centres undefined) do in these assays?
Dicer inh: -0.46

How did O=c1cc(-c2ccccc2)nc2nc(C(F)(F)F)[nH]n12 do in these assays?
Dicer inh: -2.4

How did Cn1c(CN2CCN(c3ccc(Cl)cc3)CC2)nc2ccccc21 do in these assays?
Dicer inh: 6.1*

Results for CN(C)c1ccc(Nc2nc(-c3cccs3)cs2)cc1 ?
Dicer inh: -1

How did Cc1nn(C)cc1CNC(=O)c1cnn2c1NC(c1ccc(Br)cc1)CC2C(F)(F)F (centres undefined) do in these assays?
Dicer inh: 0.99

How did O=S(=O)(Nc1nc(SCc2ccc(Cl)cc2)n[nH]1)c1ccc(F)cc1 do in these assays?
Dicer inh: -0.14

How did CC1CCN(Cc2cc(Cl)c(O)c3ncccc23)CC1 do in these assays?
Dicer inh: -0.42

Results for COc1c(Br)cc([N+](=O)[O-])c(OC)c1C(=O)NC(=O)Nc1c(Cl)cc([N+](=O)[O-])cc1Cl ?
Dicer inh: 1.1
